# Source: PubChem BioAssay AID1209 (Sanford-Burnham Center for Chemical Genomics, 2008)
# The whole screen tested about 190,000 compounds, of which about 810 (0.43%) were called active. No stated cut-off is given here; in the data, active means inhibition above about 50%; inactive means the rest. Shown is part of a subset that was picked to be rich in actives.
# Molecular target: Mannose-6-phosphate isomerase (Homo sapiens) (UniProt P34949)
# Experiment: inhibitors of human PMI, primary screen, biochemical, fluorescence intensity, coupled assay (AID 1209);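 further: plate controls were DMSO vehicle for no effect and wells lacking substrate for full effect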
# Details: purified PMI enzyme, at 20 µM, stronger effect = higher value
# Sequence of Mannose-6-phosphate isomerase (Homo sapiens) (P34949 whole entry, looked up): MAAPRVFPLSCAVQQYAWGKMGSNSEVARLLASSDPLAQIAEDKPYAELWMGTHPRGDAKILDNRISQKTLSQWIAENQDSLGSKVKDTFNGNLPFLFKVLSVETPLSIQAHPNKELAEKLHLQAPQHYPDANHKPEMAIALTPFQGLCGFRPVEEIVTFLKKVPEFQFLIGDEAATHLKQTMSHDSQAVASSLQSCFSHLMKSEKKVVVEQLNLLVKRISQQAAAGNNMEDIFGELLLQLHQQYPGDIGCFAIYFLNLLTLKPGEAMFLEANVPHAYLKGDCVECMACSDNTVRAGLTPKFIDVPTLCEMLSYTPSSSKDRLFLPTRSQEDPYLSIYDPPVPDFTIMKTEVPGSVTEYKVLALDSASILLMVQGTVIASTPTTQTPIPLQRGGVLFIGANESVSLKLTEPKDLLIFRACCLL
row,SMILES,inhibition
1,O=C(O)CNC(=O)CC1S/C(=N/N=C/c2ccccc2O)NC1=O (centres undefined),-8.1% (inactive)
2,CCN(CC)S(=O)(=O)c1ccc(/C=C/C(=O)OCC(=O)Nc2ccc(C(N)=O)cc2)cc1,-5.2% (inactive)
3,CC(=O)Nc1ccc(N/C(C)=C/C(=O)c2cccnc2)cc1,-7.3% (inactive)
4,CCCCOc1ccc(CSc2nnc(C)n2N)cc1[N+](=O)[O-],-8.7% (inactive)
5,CCOC(=O)c1c(N)sc(C(=O)OCCOC)c1C,51% (active)
6,Cc1cc(NC(=S)N(CCCN2CCN(C)CC2)Cc2ccco2)ccc1Cl,3.6% (inactive)
7,CC(C)n1nc(C(=O)Nc2nnc(SCc3c(Cl)cccc3Cl)s2)c2ccccc2c1=O,7.2% (inactive)
8,Cc1ccc(NC(=O)CN(C)C(=O)COc2cccc3cccnc23)cc1,73% (active)
9,Oc1ccc(/C=N/Nc2ccc(C(F)(F)F)cn2)cc1,-2.8% (inactive)
10,COc1ccc(C2=NN(C(=O)CSc3nnc(C)n3C)C(c3ccco3)C2)cc1 (centres undefined),-23.9% (inactive)
11,CCC(NC(C)C)C(O)c1ccc(O)c(O)c1 (centres undefined),57.9% (active)
12,COc1ccc(NC(=O)C(C)Oc2ccc(/C(C)=N\O)cc2)cc1 (centres undefined),-0.3% (inactive)
13,Fc1ccccc1Cn1c2[n+](c3ccc(C(F)(F)F)cc31)CCCCC2,10.3% (inactive)
14,COc1c(Cl)cc(Cl)cc1C(=O)Nc1ccc(NC(C)=O)cc1,7.9% (inactive)
15,Cc1cc(OC(C)C(N)=O)nc(-c2ccccc2)n1 (centres undefined),-14.2% (inactive)
16,O=C(NCC1CC1)c1ccc(Nc2nc3ccc(Br)cc3[nH]2)cc1,84% (active)
17,Cc1ccc(NS(=O)(=O)c2cc(C(=O)O)ccc2Cl)c(C)c1,-31.1% (inactive)
18,O=C1CCCN1c1nccs1,-4.2% (inactive)
19,CN1CCc2ccccc2C1C1CCNCC1 (centres undefined),-2.5% (inactive)
20,O=[N+]([O-])c1nn(-c2ccc3c(c2)OCCO3)n(O)c1=NC1CCCCCC1,12.3% (inactive)
21,CC1(C)C2CCC1(CS(=O)(=O)N1CCOCC1)C(=O)C2 (centres undefined),7.9% (inactive)
22,O=C(CCNc1ccccc1)c1cccc([N+](=O)[O-])c1,56.8% (active)
23,COc1ccc(C(=O)c2cnc(/N=C/N(C)C)s2)cc1,14.2% (inactive)

row,SMILES,inhibition
1,Cc1ccc(-c2nnc(SCC(=O)NC3CCS(=O)(=O)C3)nc2-c2ccc(C)cc2)cc1 (centres undefined),3.8% (inactive)
2,COc1ccc2[nH]cc(CCn3ccc(=O)c(C)c3C)c2c1,0.3% (inactive)
3,CC(C)[C@H]1CN=C2N(CCNC(=O)CCC3CCCCC3)[C@H](Cc3ccc(O)cc3)CN21,65.2% (active)
4,Cc1noc(C)c1C(=O)OCC(=O)NC1CC1,1.3% (inactive)
5,CC(NC(=O)c1ccccc1F)c1nnc(SCC(=O)N2CCN(c3ccccc3)CC2)n1C (centres undefined),-2.3% (inactive)
6,CCOC(=O)c1sc(NC(=O)CSc2n[nH]c(-c3ccncc3)n2)c(C#N)c1C,-4.9% (inactive)
7,Cc1cc(C(=O)Nc2ccc(N3CCOCC3)cc2)c2ccccc2n1,6.1% (inactive)
8,CCCCn1c(SCC(=O)OCC)nc2c1c(=O)[nH]c(=O)n2C,3.6% (inactive)
9,COc1ccc(C(=O)C2CCCN(C(=O)COc3ccc(C(C)=O)cc3)C2)cc1F (centres undefined),57.4% (active)
10,O=[N+]([O-])c1c(NCCO)cc(N2CCC3(CC2)OCCO3)c2nonc12,60.3% (active)
11,O=c1c2ccccc2sn1-c1nccs1,107% (active)
12,CC(C)Cc1nnc(NC(=O)CS(=O)(=O)Cc2ccccc2)s1,-0.2% (inactive)
13,O=C(COc1ccccc1O)N1CCN(C(=O)c2ccco2)CC1,4% (inactive)
14,O=S(=O)(NCCN1CCOCC1)c1cccs1,68.9% (active)
15,COC(=O)[C@@H](NC(=O)N(C1CCCCC1)C1CCCCC1)C(C)C,-2.2% (inactive)
16,Nc1scc2c(C(=O)N/N=C/c3ccc(Cl)cc3)nn(-c3ccccc3)c(=O)c12,69.6% (active)
17,Cc1cc(C)n2nc[n+](C)c2n1,72.6% (active)
18,CN1CCC(N(C)C(=O)/C=C/c2cn(-c3ccccc3)nc2-c2cccs2)CC1,-5.9% (inactive)
19,CCNc1nc(N2CCOCC2)nc(N(c2ccccc2)c2ccccc2)n1,13% (inactive)
20,O=C(Nc1ccc(S(=O)(=O)Nc2nccs2)cc1)c1cc(-c2ccccn2)nc2ccccc12,-1.4% (inactive)
21,O=C(COc1cccnc1[N+](=O)[O-])N1CCN(C(=O)c2ccco2)CC1,57.6% (active)
22,CCn1c(SCC(=O)N2CCCC2)nc2c(c1=O)SC(C)C2 (centres undefined),0.5% (inactive)
23,O=C1c2ccccc2C(=O)N1CCCCN(C(=O)c1cc2ccccc2oc1=O)c1ccc(F)cc1F,11.5% (inactive)

row,SMILES,inhibition
1,Cc1cc(O)cc(O[C@H]2OC(CO)[C@H](O)[C@@H](O)[C@H]2O)c1 (some centres undefined),1.9% (inactive)
2,c1ccc(Cc2nnc3n2N=C(c2ccccc2)CS3)cc1,13.3% (inactive)
3,O=C(CCN1CCN(c2ccccc2)CC1)N/N=C/c1ccc(O)c(O)c1O,57.4% (active)
4,O=C(N1CCCCCC1)n1c(Cc2ccccc2)nc2ccccc21,-0.4% (inactive)
5,CCNC(=O)c1sc(=S)n(CC)c1N,6.5% (inactive)
6,COCCn1c(Cc2ccccc2)nnc1SCC(=O)Nc1cc(C)on1,3.8% (inactive)
7,Cc1ccc(NC(=O)C2=C(O)c3sccc3N(C)S2(=O)=O)cc1,1.9% (inactive)
8,CC1=C(CC(=O)c2ccc(Cl)cc2)C(=O)c2ccccc2C1=O,-15.5% (inactive)
9,CS(=O)(=O)N1CCN(c2ccc(NC(=O)CSc3nnc(-c4ccco4)o3)cc2)CC1,-8.2% (inactive)
10,c1ccc(-c2ccccc2-n2cnnn2)cc1,-7.6% (inactive)
11,CN1C(=O)/C(=C/c2ccc(-c3ccccc3[N+](=O)[O-])o2)SC1=Nc1ccc(Cl)c(C(=O)O)c1,3% (inactive)
12,CCCCCN(C(=O)NC(=O)Nc1nncs1)S(C)(=O)=O,-0.4% (inactive)
13,O=c1c2sc(-c3ccccc3)cc2nc2n1CCC2,-4.9% (inactive)
14,CCOC(=O)C1CCN(C(=O)COc2ccc(Cl)cc2)CC1,0.2% (inactive)
15,Cn1c(SCC(=O)C(C)(C)C)nnc1-c1ccncc1,6% (inactive)
16,Cn1c(=O)n(C)c2cc(S(=O)(=O)Nc3cc(Cl)ccc3O)ccc21,9.8% (inactive)
17,COc1ccc(N2CSC3=C(C#N)C(c4cc(OC)ccc4OC)CC(=O)N3C2)c(OC)c1 (centres undefined),53.4% (active)
18,CCCCS(=O)(=O)Nc1ccc2cn[nH]c2c1,10% (inactive)
19,CCN(CC)CCNCc1ccc(-c2ccc(Cl)cc2)o1,-7% (inactive)
20,O=C(/C=C/c1ccco1)N1CCN(S(=O)(=O)/C=C/c2ccccc2)CC1,-3.5% (inactive)
21,COc1cc(C(=O)O/N=C2/C=C(C)C(=O)C=C2C)cc(OC)c1OC,29.1% (inactive)
22,Cc1csc(=Nc2c(C)n(C)n(-c3ccccc3)c2=O)n1-c1ccccc1,1.6% (inactive)
23,C=CCOc1c(Cl)cc(CNc2ccc3[nH]c(=O)[nH]c3c2)cc1OC,26.3% (inactive)

row,SMILES,inhibition
1,COc1ccccc1NS(=O)(=O)c1cc(N)ccc1N1CCCCC1,67.5% (active)
2,CCOCc1nnc(NC(=O)CSc2ccccc2)s1,6.1% (inactive)
3,CCN1CCCC1CNS(=O)(=O)c1cccc(C(F)(F)F)c1 (centres undefined),-14.5% (inactive)
4,CCC(=O)Nc1ccccc1-c1nnn(CC(=O)N2c3ccccc3CC2C)n1 (centres undefined),13% (inactive)
5,CC(C)(C)C1=Nn2c(nnc2-c2n[nH]c3c2CCC3)SC1,75.8% (active)
6,CC1CCc2c(nc3ncnn3c2N2CCN(c3ccccc3)CC2)C1 (centres undefined),-7.9% (inactive)
7,CCc1cccc2c(C(=O)Cn3nnc(-c4ccc(OC)c(OC)c4)n3)c[nH]c12,13.9% (inactive)
8,COc1ccc(-c2c(C)n([O-])c3c([n+]2=O)CCC3)cc1OC,8% (inactive)
9,COC(=O)c1c(NC(=O)/C=C/c2ccco2)sc2c1CCC2,-2.8% (inactive)
10,CCSc1nnc(NC(=O)CC)s1,0% (inactive)
11,Cn1c(=O)oc2cc(S(=O)(=O)N3CCC(C(=O)NCc4ccc(F)cc4)CC3)ccc21,4.5% (inactive)
12,CC(C)(C)C1CCC(=NNC(=O)c2ccccc2-n2cccc2)CC1 (centres undefined),21% (inactive)
13,COC(=O)c1c(-c2cccc(OC)c2)csc1N,30% (inactive)
14,O=C(Cc1ccc(F)cc1)OCC(=O)c1cc2ccccc2o1,9% (inactive)
15,Cc1nc([N+](=O)[O-])nn1C12CC3CC(CC(Br)(C3)C1)C2,75% (active)
16,Oc1c(C(c2ccccc2Cl)N2CCCC2)ccc2cccnc12 (centres undefined),32.1% (inactive)
17,O=C(C(=O)N1CCN(c2ccc(F)cc2)CC1)N1CCCCC1,9.4% (inactive)
18,O=C1OC(Nc2ccc(F)cc2F)c2ccccc21 (centres undefined),-10.1% (inactive)
19,CCOC(=O)c1sc(=S)n2c1[nH]c(=O)c1ccc(C(=O)OC)cc12,68.6% (active)
20,CCCCNc1nc(=S)[nH]c2cc(OC)c(OC)cc12,-4.5% (inactive)
21,CCOC(=O)c1sc(N/N=C/c2cccc(C)c2)nc1C,7.8% (inactive)
22,CCCn1c(CNC(=O)c2ccccc2)nc2ccccc21,0.8% (inactive)
23,Cc1ccc(NC(=O)N(CCCN2CCOCC2)Cc2cccnc2)cc1C,-1.1% (inactive)

row,SMILES,inhibition
1,COC(=O)C1=C(C)NC(C)=C([N+](=O)[O-])C1c1ccccc1C(F)(F)F (centres undefined),-1.2% (inactive)
2,O=C(Nc1cc(S(=O)(=O)N2CCOCC2)ccc1O)c1ccc2c(c1)S(=O)(=O)c1ccccc1C2=O,46.3% (inactive)
3,COc1ccccc1Sc1ccccc1/C=N/NC(N)=O,2.1% (inactive)
4,Nc1ccn(Cc2ccc(F)cc2)n1,-1.5% (inactive)
5,CCOC(=O)c1c(-c2ccccc2)cn2ccccc12,53.7% (active)
6,Cc1ccc(NC(=S)Nc2cccc3cnccc23)c(C)c1,37.8% (inactive)
7,FC(F)(F)c1cccc(OCCOCCn2cncn2)c1,3.9% (inactive)
8,C/C(=C\C(=O)c1ccccc1)NNc1nc2ccccc2s1,-3.4% (inactive)
9,Cc1cc(C(=O)N/N=C/c2cc(N=Nc3ccccc3)ccc2O)n[nH]1,4.9% (inactive)
10,CN=c1scc(C)n1/N=C/c1ccc(O)cc1O,-4% (inactive)
11,Cc1ccc(NC2=CC(=O)CC(c3ccccc3)C2)cc1 (centres undefined),7.6% (inactive)
12,CCOC(=O)N1CCN(S(=O)(=O)Cc2ccccc2)CC1,104% (active)
13,Cn1c(=O)cc(-c2ccccc2)c2ccccc21,1.5% (inactive)
14,O=C(Oc1ccc(-c2cnc3ccccc3n2)cc1)c1ccco1,0.2% (inactive)
15,O=C(CCc1ccc(S(=O)(=O)N2CCOCC2)cc1)N/N=C/c1cccc(O)c1,11.1% (inactive)
16,CC(C)CC(C(=O)NC1CCCC1)N(Cc1cccs1)C(=O)c1snc(C(N)=O)c1N (centres undefined),13% (inactive)
17,Cc1ccc(NCc2ccccc2O)cc1,13.8% (inactive)
18,COc1cc(OC)c(C2CC(=O)N3CN(c4ccccc4C)CSC3=C2C#N)cc1OC (centres undefined),30.5% (inactive)
19,Oc1c(C(Nc2ccccn2)c2ccccn2)ccc2cccnc12 (centres undefined),6.9% (inactive)
20,O=[N+]([O-])c1cccc(-c2nc3ccc([N+](=O)[O-])cc3[nH]2)c1,-13.7% (inactive)
21,CCc1c(C)sc(NC(=O)C2CC2c2ccccc2)c1C(N)=O (centres undefined),7.7% (inactive)
22,O=[N+]([O-])c1c(NCCCO)cc(SCc2ccco2)c2nonc12,20.8% (inactive)
